Assay outcomes (PubChem BioAssay)
A selection: hits, their analogues and other compounds. The true share with any hit is near 8.8%.
IL1B secr inh = inflammasome signaling inhibition, IL-1 beta readout; activity change, % at 57.5 µM; AID 743279; THP-1 LPS/ATP IL-1B secretion, AlphaLISA, 16 h; stronger effect = lower value; 4.7% of 360,000 active; in the data active = activity change below about -50%; inconclusive = mostly about -30% to -49%
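THP-1 cells pretreated 1 hr with compounds (up to 57.5 uM final), then stimulated with LPS (250 ng/mL final) plus ATP (1.25 mM final); secreted IL-1B measured by AlphaLISA after 16 hr, decreased signal indicating inhibition.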
HT1080-NT tox = kills 2HG-producing HT-1080-NT fibrosarcoma cells; HT-1080-NT fibrosarcoma viability, CellTiter-Glo ATP luminescence, 48 h; 1.6% of 360,000 active; Potency, µM (doses to about 46.1 µM), actives largely listed as cytotoxic; AID 686970;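 also: NT is the 2HG producing partner of a matched IDH1 knockdown line; nearly all actives have a fitted effect of over 55% in size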
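HT-1080-NT; 750 cells/well; 5% FBS RPMI; 48 h compound, 37 degrees C; CellTiter-Glo luminescence; curve fitting and curve-class assignment.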
KB-V1 MDR tox = kills drug-selected multidrug resistant KB-V1 cells; KB-V1 MDR cells viability, CellTiter-Glo, 72 h; Potency, µM (highest dose often 46.1 µM), actives largely listed as cytotoxic; 3.4% of 400,000 active; AID 1347076; also: nearly all actives have a fitted effect of over 60% in size
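Drug-selected KB-V1 cells, grown in DMEM lacking phenol red with 10% FBS, receive compound titrations; after three days at 37 degrees C, surviving cell ATP is quantified by CellTiter-Glo luminescence and responses normalized and curve-fitted.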
HT1080 IDH1KD tx = toxicity to HT-1080 IDH1 knockdown cells (counter line) | Potency, µM (titrated, usually from 46.1 µM), actives largely listed as cytotoxic | 2% of 360,000 active | HT-1080 IDH1 knockdown viability, ATP luminescence, 48 h
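Assay cells: HT-1080 with IDH1 knockdown, 750 per well, RPMI/5% FBS. Exposure: 48 h at 37 °C following 2 h pre-incubation. Read: CellTiter-Glo luminescence; fitted concentration-response, curve class assigned.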
KB-3-1 cytotox = KB-3-1 parental cell cytotoxicity. KB-3-1 viability, CellTiter-Glo ATP luminescence, 72 h. Potency, µM (highest dose often 46.1 µM), usual class: cytotoxic. 1.4% of 400,000 active; also: nearly all actives have a fitted effect of over 60% in size
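KB-3-1 parental drug-naive adenocarcinoma cells in DMEM/10% FBS, incubated 72 h at 37 C with pin-transferred compounds across a concentration series. Viability by CellTiter-Glo luminescence; concentration-response curves fitted after normalization.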
Hits are given with their value; – = inactive; ? = inconclusive; · = no result given. Unless noted, calls follow the shape of the dose curve; as a rule, active = well fitted curve in the direction sought with a large enough effect; inconclusive = small, poorly fitted or top-dose-only effect, or another doubt; inactive = no such curve, though single readings can be large; an effect the other way counts as inactive or inconclusive.

SMILES	IL1B secr inh	HT1080-NT tox	KB-V1 MDR tox	HT1080 IDH1KD tx	KB-3-1 cytotox
CC(C)NC(=O)NC(=O)COC(=O)Cc1c(F)cccc1Cl	–	–	–	–	–
O=C(Nc1ccc(F)cc1F)c1noc2c1CCc1ccccc1-2	·	·	–	·	–
COc1ccccc1NC(=O)c1ccc(COc2ccccc2OC)o1	–	–	–	–	–
CCC(=O)N1CCc2cc(S(=O)(=O)NC(Cc3ccccc3)C(=O)Nc3ccc(C)cc3)ccc21 (stereo unspecified)	·	·	–	·	–
O=C1C(Cc2ccccc2)NC(=S)N1Cc1ccccc1 (stereo unspecified)	–	–	–	–	–
O=C(c1nnsc1S(=O)(=O)c1ccc(Cl)cc1)N1CCOCC1	-106	15µM	–	?	?
COc1ccccc1NC(=O)C(=O)NCCc1csc(-c2cccc(F)c2)n1	·	·	–	·	–
CCCc1nnc(NC(=O)CSc2nc3ccccc3[nH]2)s1	-109.1	–	–	–	–
Cc1ccc(-c2cc(C(F)F)nc(S(C)(=O)=O)n2)cc1	-102.2	23.1µM	?	20.6µM	?
Cc1cc(C)nc(Sc2nc(Nc3ccccc3)nc(Sc3nc(C)cc(C)n3)n2)n1	-54	–	?	–	21µM
CN1CC[C@H](CN2c3ccccc3Sc3ccccc32)C1	·	·	–	·	?
Cc1nn(-c2ccccc2)c(-n2cccc2)c1C(=O)NCCc1ccc(Cl)cc1	·	·	?	·	–
CCOC(=O)c1nc(S(C)(=O)=O)ncc1N1CCOCC1	–	–	–	–	–
CN1CCN(C(=O)/C=C/c2ccc([N+](=O)[O-])o2)CC1	-57.8	?	–	20.6µM	–
CCN(CC)CC(=O)Nc1c(C)cccc1C	–	?	–	–	–
O=S(=O)(c1ccc(Oc2ccc3c(c2)OCO3)c(S(=O)(=O)N2CCOCC2)c1)N1CCOCC1	·	·	–	·	–
CC(=O)N(c1nc(CCl)cs1)c1c(C)cc(C)cc1C	–	–	–	–	–
CCOC(=O)c1cnc(SC)nc1Nc1cccc(F)c1	–	–	14.6µM	–	–
COc1cc2c(NC3CCN(C(C)C)CC3)nc(N3CCCN(C)CC3)nc2cc1OCCCN(C)C	·	·	–	·	2.3µM
O=C(C[C@H]1C/C=C\CC[C@@H](Cc2ccc(F)cc2)C(=O)OCCNC1=O)NCCO	–	–	–	–	–
COC(=O)c1ccccc1-c1ccc(/C=N/Nc2nc(N3CCCC3)nc(N3CCCC3)n2)o1	-91	?	?	?	–
CC(C)CN1C(=O)CSCC1(C)C(=O)Nc1ccc2c(c1)OCCO2 (stereo unspecified)	–	–	?	–	–
COC(=O)c1ccc(=O)c2nc3/c(=C/O)c(O)cc(=O)c3[nH]c12	–	–	?	–	–
Cc1ccc(C2C(=O)N(C3CCCC3)CC(=O)N2C2CCCCC2)cc1 (stereo unspecified)	–	–	2.9µM	–	–
O=C(CSc1nc2ccccc2nc1SCC(=O)N1CCOCC1)N1CCOCC1	–	–	?	–	–
SMILES	IL1B secr inh	HT1080-NT tox	KB-V1 MDR tox	HT1080 IDH1KD tx	KB-3-1 cytotox
CCN(CC)Cc1cc(Nc2c3ccccc3nc3c4ccccc4n(C)c23)cc(CN(CC)CC)c1O	-113	18µM	–	?	?
CC1=C(C(=O)Nc2ccccc2)C(c2cccc(O)c2)n2nc(-c3ccccc3Cl)nc2N1 (stereo unspecified)	·	·	?	·	–
O=C(/C=C/c1ccc(Cl)cc1Cl)NCCSc1ccccc1	-88	–	–	–	–
CC1(C)CC(=O)C2=C(C1)NC(SCC(=O)Nc1ccccc1)=C(C#N)C21CCCCC1	?	?	21µM	–	?
CCOC(=O)C1CCN(C(=O)Cn2nc(CC)n3c(cc4occc43)c2=O)CC1	·	·	–	·	–
Cc1cc(N2CCOCC2)c(F)cc1C(=O)c1ccccc1	–	–	18µM	–	–
COC(=O)COc1cccc2c(=O)n(CC(=O)N3CCC(C)CC3)ccc12	-61	–	–	–	–
CCc1ccc(C(=O)NN(C(=O)c2ccc(CC)cc2)C(C)(C)C)cc1	–	–	7.3µM	–	?
CC(C)OCCCNC(=O)c1c(N)n(/N=C/c2ccccn2)c2nc3ccccc3nc12	–	–	?	–	–
COc1ccc(N(C(=O)c2ccccc2F)S(=O)(=O)c2ccc3c(c2)n(C)c(=O)n3C)cc1	·	·	–	·	–
O=C(Nc1cccc(NC(=O)c2ccco2)c1)c1cccc(Br)c1	-60.8	?	?	–	–
COc1ccc(NC(=O)CN2C(=O)COc3ccccc32)cc1OC	–	–	–	–	–
O=C(OCC(O)C(O)C(O)COC(=O)c1ccccc1)c1ccccc1 (stereo unspecified)	–	–	–	–	–
CCOC(=O)c1sc(NC(=O)CSc2nc(C)cc(C)n2)c(C#N)c1C	–	–	8.2µM	–	–
Cc1ccc(CN2C(=O)SC(Nc3ccc(Cl)cc3)C2=O)cc1 (stereo unspecified)	·	·	?	·	–
CCN(CC(=O)Nc1cc(Cl)ccc1C)C(=O)CCS(=O)(=O)c1ccc(C)cc1	–	–	–	–	–
O=C(Cc1ccccc1F)Nc1ccc(S(=O)(=O)N2CCCC2)cc1	-50.7	–	?	–	–
O=C(/C=C/c1ccc(Br)cc1)N1CCN(Cc2ccccc2)CC1	-81.0	–	?	–	–
C#Cc1ccc(NC(=O)C2(C)CCN2C(=O)Cc2ccc(C(C)C)cc2)cc1 (stereo unspecified)	–	?	–	?	–
CCCCN=Cc1c(C)[nH]n(-c2ccccc2)c1=S	–	–	–	–	–
CN[C@H]1C[C@H]2c3[nH]c4ccc(-c5ccc(OC)cc5)cc4c3CCN2C(=O)[C@H]1[C@H](C)O	?	8.2µM	?	13µM	5.8µM
COc1ccc(CN2CCNC(=O)C2CC(=O)NCCN2CCCCC2=O)c(F)c1 (stereo unspecified)	–	–	–	–	–
Cn1c(=S)ccc2ccccc21	–	–	–	–	–
N#C/C(=C/c1ccc(-c2ccc(Br)cc2)o1)C(=O)NC1CCCCC1	-55	–	–	–	–
COc1ccc(NC(=O)N(C)[C@H]2C[C@H]3c4[nH]c5ccccc5c4CCN3C(=O)[C@H]2[C@H](C)O)cc1	–	–	–	–	–
SMILES	IL1B secr inh	HT1080-NT tox	KB-V1 MDR tox	HT1080 IDH1KD tx	KB-3-1 cytotox
COc1ccc(OCCN2CCC(C(=O)NC(c3ccsc3)c3ccccc3C)CC2)cc1 (stereo unspecified)	-67	?	–	?	–
CCC(CC)NCC(O)COc1ccc(Br)cc1 (stereo unspecified)	-52.2	–	?	–	–
CCN(CC)C(=O)COn1c(SCC(=O)N(CC)CC)nc2ccccc2c1=O	–	–	16µM	–	–
Cc1ccc(NC(=O)COC(=O)C2(CC(=O)NC(C)(C)C)CCCC2)cc1C	-92	–	–	–	–
CN1c2ccccc2N(C)C1c1ccc2c(c1)OCO2	–	–	–	?	5.8µM
CCOC(=O)c1cc(-c2ccccc2)n(CCC(=O)N2CCN(c3ccccn3)CC2)c1C	–	–	?	–	?
Cc1noc2ncnc(Oc3ccc4ccccc4c3)c12	?	–	?	–	–
COc1cccc(-n2nnnc2SCC(=O)Nc2nc3c(s2)CCCC3)c1	–	–	–	–	–
CCOC(=O)c1sc(NC(=O)c2cc(-c3ccccc3)nc3ccccc23)c(C#N)c1C	-62	2.9µM	?	5.2µM	15µM
